Sfp inh = qHTS Assay for Inhibitors of Bacillus subtilis Sfp phosphopantetheinyl transferase (PPTase); Biochemical Sfp PPTase activity, qHTS; 4'-phosphopantetheinyl transferase ffp (Bacillus subtilis), Q9F4F7; 310,000 tested, 3.5% active; Potency, µM, most hits filed as inhibitors;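 further: the enzyme is Sfp with the accession as filed and its product quenches rhodamine fluorescence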
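Compounds were incubated with enzyme (final 15 nM) for 15 min at room temperature before substrate addition started the reaction. Fluorescence at 525 nm excitation, 598 nm emission was recorded immediately and after 30 minutes.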
BAZ2B inh = qHTS Assay for Inhibitors of BAZ2B. AlphaScreen BAZ2B-H3K14Ac peptide displacement. 360,000 tested, 4.4% active. AID 504333, 2011. Potency, µM (doses to about 114 µM), most hits filed as inhibitors. Bromodomain adjacent to zinc finger domain protein 2B (Homo sapiens), Q9UIF8; further: nearly all actives have a fitted effect of over 60% in size
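Compounds, titrated to a top concentration of 110 uM, were incubated 30 min at room temperature with preformed BAZ2B/acetyl-K14 H3 peptide complex (50 nM each). Proximity signal was measured by AlphaScreen after 20 min with beads.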
G9a inh = qHTS Assay for Inhibitors of Histone Lysine Methyltransferase G9a; G9a H3K9 monomethylation, AlphaScreen, 2 h; Potency, µM (top dose mostly 102 µM), most hits filed as inhibitors; AID 504332, 2011; 350,000 tested, 8.8% active; further: nearly all actives have a fitted effect of over 75% in size
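AlphaScreen detection with an anti-monomethyl H3K9 antibody quantified product after a 2 h room-temperature reaction containing 500 nM biotinylated H3K9 peptide, 20 µM SAM and 20 nM enzyme, which had been preincubated 15 min with compound.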
JMJD2A Tudor inh = qHTS Assay for Inhibitors of JMJD2A-Tudor Domain; 390,000 tested, 4.4% active; Potency, µM (titrated, usually from 114 µM), most hits filed as inhibitors; Lysine-specific demethylase 4A (Homo sapiens), O75164; AID 504339, 2011; AlphaScreen JMJD2A-Tudor / H3K4me3 peptide binding; further: nearly all actives have a fitted effect of over 50% in size
Target sequence (O75164 whole entry, looked up, the tested form may be a part): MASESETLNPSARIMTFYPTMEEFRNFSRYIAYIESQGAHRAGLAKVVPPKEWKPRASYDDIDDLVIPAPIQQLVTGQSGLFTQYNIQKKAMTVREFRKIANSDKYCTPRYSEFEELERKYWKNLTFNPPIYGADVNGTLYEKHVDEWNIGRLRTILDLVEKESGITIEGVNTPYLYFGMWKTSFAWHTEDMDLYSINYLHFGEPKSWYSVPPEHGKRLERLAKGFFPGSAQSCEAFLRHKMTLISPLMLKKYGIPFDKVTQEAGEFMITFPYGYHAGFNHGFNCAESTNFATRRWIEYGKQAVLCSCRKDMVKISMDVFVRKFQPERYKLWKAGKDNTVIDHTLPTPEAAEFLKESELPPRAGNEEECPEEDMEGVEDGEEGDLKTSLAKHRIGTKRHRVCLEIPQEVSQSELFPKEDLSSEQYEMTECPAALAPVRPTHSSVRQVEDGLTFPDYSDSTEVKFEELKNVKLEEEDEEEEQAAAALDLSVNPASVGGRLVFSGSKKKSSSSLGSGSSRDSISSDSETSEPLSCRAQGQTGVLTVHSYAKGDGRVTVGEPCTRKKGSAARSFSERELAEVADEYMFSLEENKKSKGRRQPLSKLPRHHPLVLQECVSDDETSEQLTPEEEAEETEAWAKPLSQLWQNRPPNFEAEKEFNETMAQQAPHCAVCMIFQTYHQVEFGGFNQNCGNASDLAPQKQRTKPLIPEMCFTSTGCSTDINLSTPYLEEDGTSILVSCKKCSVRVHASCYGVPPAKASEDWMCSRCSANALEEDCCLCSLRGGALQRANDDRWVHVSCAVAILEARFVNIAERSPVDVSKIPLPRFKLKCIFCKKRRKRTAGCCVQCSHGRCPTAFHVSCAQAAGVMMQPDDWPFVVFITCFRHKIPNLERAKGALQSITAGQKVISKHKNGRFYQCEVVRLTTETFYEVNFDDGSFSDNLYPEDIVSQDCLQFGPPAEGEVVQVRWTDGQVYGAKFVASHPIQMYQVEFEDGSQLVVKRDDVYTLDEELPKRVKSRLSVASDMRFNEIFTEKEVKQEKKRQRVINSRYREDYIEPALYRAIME
HP1b chromo inh = HTS for Inhibitors of HP1-beta Chromodomain Interactions with Methylated Histone Tails; AlphaScreen HP1-beta / biotin-H3K9me3 peptide binding; Potency, µM (titrated, usually from 114 µM), usual class: inhibitors; 390,000 tested, 0.56% active; AID 540317, 2011; further: nearly all actives have a fitted effect of over 70% in size
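AlphaScreen: HP1-beta (50 nM) preformed 30 min with biotin-H3(1-18)K9me3 peptide (50 nM) in PBS pH 7.4, 0.01% Tween-20. Compound added for 30 min at RT, then streptavidin donor/nickel chelate acceptor beads (10 ug/mL) for 30 min.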
Hits are given with their value; i = inactive; ? = inconclusive; nt = no result shown; ! = not confirmed by another sample; [ ] = dose if it differs, or a comment. Only some compounds are listed: those with a hit (about 12% of all), similar ones and a draw of the others. The call rests on the fitted dose curve; in most records, active means well fitted curve in the direction sought with a large enough effect; inconclusive means small, poorly fitted or top-dose-only effect, or another doubt; inactive means no such curve, though single readings can be large; an effect the other way counts as inactive or inconclusive.

SMILES	Sfp inh	BAZ2B inh	G9a inh	JMJD2A Tudor inh	HP1b chromo inh
CCOC(=O)N1CCN(S(=O)(=O)c2ccc(C(=O)Nc3nc4ccccc4s3)cc2)CC1	i	i	50µM	i	i
Cc1ccc(OCCSc2ncnc3nc[nH]c23)cc1	i	i	39.8µM	i	i
CC(C(=O)Nc1ccc(C(=O)O)c(O)c1)N1C(=O)/C(=C\c2ccco2)SC1=S (stereo not drawn)	50µM	28µM	14µM	i	i
Cc1cnc(CNc2ncnc3ccc(-c4ccoc4)cc23)cn1	i	nt	i[0.501 µM]	nt	nt
COc1ccc(N(C(=O)c2ccco2)C(C(=O)NC2CCCC2)c2ccncc2)cc1OC (stereo not drawn)	i	i	71µM	i	i
COc1ccc(-c2cc(C(F)(F)F)nc(SCC(=O)N3CCCCC3)n2)cc1	nt	i	i	i	i
C#CCCCO/N=C1/C[C@@H](O)[C@@H](O)[C@@H]2[C@@H]3C(=O)N(CC)C(=O)[C@H]3CC[C@H]12	i	nt	nt	nt	nt
O=C(O)c1ccc(N2C(=O)CC(N3CCN(c4ccc(Cl)cc4)CC3)C2=O)cc1 (stereo not drawn)	i	?	45µM	i	i
CC(=O)Nc1ccc(SCc2ncc(-c3ccccc3)o2)cc1	i	i	50µM	i	i
CCN1C(=O)/C(=C/N2CCc3ccccc3C2)SC1=S	i	i	nt	i	i
CCOC(=O)C12CC1/C(=N/O)c1ccccc1O2 (stereo not drawn)	nt	nt	i	nt	nt
CCOCCCN1CN(Cc2ccco2)CNC1=S	39.8µM	i	15.8µM	i	i
Cc1ccc(-c2csc3n[nH]c(=S)n23)cc1	13µM	28µM	1.4µM	1.1µM	?
Cn1cc(/C=C/C(=O)c2ccccc2)c2ccccc21	50.1µM	i	i	i	i
Cc1cc(C(c2ccc(C)o2)c2ccc(C)o2)c(O)c([N+](=O)[O-])c1	50µM	45µM	35µM	40µM	16µM
Cc1ccc(C(=O)/C=C/c2cn(CN3CCN(C)CC3)c3ccccc23)cc1	?	i	i	i	i
Cc1ccc(C)c(C(=O)CSc2n[nH]c(-c3ccncc3)n2)c1	i	i	i	89µM	i
CN(C)S(=O)(=O)c1cc(NC(=O)c2cc(=O)c3ccccc3o2)ccc1Cl	31.6µM	i	?	i	i
COc1ccc(NC(=O)CCS(=O)(=O)c2cc3c4c(c2)CCN4C(=O)CC3)c(OC)c1	nt	i	?	i	i
COc1cc(/C=C(\C#N)c2nc3ccc(C)cc3[nH]2)cc([N+](=O)[O-])c1O	i	13µM	nt	40µM	35µM
Cc1cc(/C=C2/SC(=O)NC2=O)c(C)n1-c1ccc(N2CCOCC2)cc1	i	i	i	i	i
CCC(=O)Nc1ccc2c(c1)ncn2C	i	i	i	i	i
Cc1cc(=O)[nH]c(N/N=C/C2=C(N3CCOCC3)C(=C\c3ccc(Cl)cc3)/CC2)n1	39.8µM	i	7.94µM	i	i
CC(C)(CS)C(=O)N1CCC[C@H]1C(=O)O	22µM	nt	4.5µM	nt	nt
Cc1ccc(OCCN2C(=O)S/C(=C\c3ccc(C)o3)C2=O)cc1	18µM	?	32µM	i	i
SMILES	Sfp inh	BAZ2B inh	G9a inh	JMJD2A Tudor inh	HP1b chromo inh
Cc1ccccc1N1C(=O)CC(Sc2nnc(-c3ccccc3)o2)C1=O (stereo not drawn)	10µM	i	7.9µM	i	i
O=C(/C=C/c1ccc2c(c1)OCCO2)c1ccccc1	i	i	i	i	i
CC[C@H](C)[C@H]1CNC(=O)C(=O)N1CC1CCN(CCCc2ccc(OC)c(OC)c2)CC1	nt	nt	nt	79µM	i
O=S1(=O)N=C(Oc2ccc(Br)cc2)c2ccccc21	nt	nt	nt	i	nt
COc1ccc(Nc2ccc3c(c2)=NC2(CCCCC2)[N+]=3[O-])cc1	i	40µM	?	22µM	?
CCC1(C)Cc2c(C#N)c(N)n(-c3ccccc3)c(=S)c2CO1 (stereo not drawn)	i	i	i	i	i
Cc1cc(C)c(S(=O)(=O)c2ccccc2)c(OC(=O)c2ccc(Cl)cc2Cl)n1	i	56.2µM	i	i	i
NC(N)=N/N=C/c1cccc(Cl)c1Cl	i	i	17.8µM	i	i
CS(=O)(=O)Nc1c(O)ccc2c1CCC[C@H]2C1=NCCN1	i	nt	nt	nt	nt
COc1cc(C(C)=O)ccc1OCC(=O)NCCCn1nc(C)cc1C	nt	nt	nt	i	i
Cc1nn(C)c2c1c(C(F)(F)F)cc(=O)n2CC(=O)NCCC(C)C	nt	i	i	i	i
CC(C)(C)OC(=O)N1Cc2ccccc2C[C@H]1C(=O)N1CCC[C@H]1C(=O)O	i	i	18µM	i	i
COc1cccc(NC(=O)C(Cc2ccccc2)N2Cc3ccccc3C2=O)c1 (stereo not drawn)	nt	i	i	i	i
Cc1cc(C)cc(C(=O)NN2CCOCC2)c1	i	i	i	i	i
Cc1ccccc1-c1n[nH]c(=S)n1/N=C/C=C/c1ccco1	i	45µM	2.2µM	18µM	i
CC(Sc1nnc(N)s1)C(=O)c1c(N)n(C)c(=O)n(C)c1=O (stereo not drawn)	nt	i	50µM	i	i
CSC1=C(C#N)C(=O)NC(c2ccccc2O)S1 (stereo not drawn)	?	?	i	i	i
Cc1[nH]n(C(N)=S)c(=O)c1N=Nc1ccc([N+](=O)[O-])cc1Cl	i	28.2µM	25.1µM	?	?
O=c1c(S(=O)(=O)c2ccccc2)cn(Cc2ccc(F)cc2)c2cc(N3CCOCC3)c(F)cc12	nt	i	i	i	i
O=[N+]([O-])/C(C(Cl)=C(Cl)Cl)=C(/Sc1ccccc1)N1CCCCC1	i	35.5µM	nt	?	i
COCCNC(=O)C1CCN(S(=O)(=O)c2ccc3c(c2)CCCN3C(C)=O)CC1	nt	i	i	i	i
O=C(NNC(=S)NC(=O)c1ccccc1)c1cccc([N+](=O)[O-])c1	i	i	28µM	i	i
CCOC(=O)c1[nH]c(=O)[nH]c1COC(=O)c1cc2ccccc2o1	i	i	7.94µM	?	?
O=C1CCC2=C1C1(CCCC1)N=C(Nc1nc3ccccc3o1)N2	nt	nt	nt	i	nt
Cc1nc(N2CCCC2)ncc1C(=O)N1CCN(c2ccc(Cl)cc2)CC1	nt	79µM	i	i	i
CCOC(=O)c1cc(-c2ccc(N)cc2)sc1N	i	32µM	?	45µM	i
COc1ccccc1N(C)S(=O)(=O)c1ccc(Cl)c(C(=O)NCc2ccco2)c1	nt	nt	nt	?	i

Compound activity deposited in PubChem by National Center for Advancing Translational Sciences (NCATS).
